# Data: publication PMC5700166
# Columns and labels:
# Assay in all cases: protein-binding microarray (PBM); PBM: ~300 nM protein, 6 mM HEPES pH 7.8, 80 mM KCl, 0.5 mM EDTA, 0.5 mM EGTA, 6% glycerol, 35 ng/ul poly-dIdC, 1% milk, 1 h, room temperature; Ap Aiptasia and Nv Nematostella (sea anemones) / Co Capsaspora / Aq Amphimedon (sponge) / Dm Drosophila / Hu human; RHD is the Rel homology domain; high values mean tight binding
# Conditions in all cases: dsDNA, one strand shown
# GST-Ap-NF-kB RHD = target: T1, GST-Ap-NF-kB RHD (Exaiptasia pallida (Aiptasia), UniProt A0A913YAJ5 2-422)
# T1 sequence: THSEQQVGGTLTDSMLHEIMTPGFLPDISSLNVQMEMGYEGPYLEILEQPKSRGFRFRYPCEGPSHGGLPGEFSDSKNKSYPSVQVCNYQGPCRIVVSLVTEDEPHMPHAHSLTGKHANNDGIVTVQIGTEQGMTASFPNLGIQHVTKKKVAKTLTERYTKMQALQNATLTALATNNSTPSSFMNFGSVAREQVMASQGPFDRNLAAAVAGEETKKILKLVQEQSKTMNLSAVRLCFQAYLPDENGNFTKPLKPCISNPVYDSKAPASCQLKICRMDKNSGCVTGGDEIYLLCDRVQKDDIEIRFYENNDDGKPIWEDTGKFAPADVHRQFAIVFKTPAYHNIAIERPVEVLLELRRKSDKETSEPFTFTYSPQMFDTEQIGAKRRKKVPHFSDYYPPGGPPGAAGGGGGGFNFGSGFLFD
# [1] = target: T2, GST-Nv-NF-kB (Cys allele) (Nematostella vectensis, UniProt E5G601 2-411)
# T2 sequence: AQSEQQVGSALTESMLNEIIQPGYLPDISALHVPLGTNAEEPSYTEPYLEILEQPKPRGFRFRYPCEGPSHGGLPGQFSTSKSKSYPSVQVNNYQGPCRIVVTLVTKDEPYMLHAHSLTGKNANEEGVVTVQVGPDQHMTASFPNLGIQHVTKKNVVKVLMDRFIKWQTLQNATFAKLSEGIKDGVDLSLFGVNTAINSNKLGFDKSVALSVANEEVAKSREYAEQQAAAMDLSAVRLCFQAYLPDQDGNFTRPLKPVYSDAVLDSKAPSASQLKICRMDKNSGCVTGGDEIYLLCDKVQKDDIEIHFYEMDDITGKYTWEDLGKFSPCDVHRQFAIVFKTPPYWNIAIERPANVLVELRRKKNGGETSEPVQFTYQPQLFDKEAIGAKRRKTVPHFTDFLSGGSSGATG
# GST-Co-NF-kB = target: T3, GST-Co-NF-kB (Capsaspora owczarzaki, UniProt F1ARL5 200-546)
# T3 sequence: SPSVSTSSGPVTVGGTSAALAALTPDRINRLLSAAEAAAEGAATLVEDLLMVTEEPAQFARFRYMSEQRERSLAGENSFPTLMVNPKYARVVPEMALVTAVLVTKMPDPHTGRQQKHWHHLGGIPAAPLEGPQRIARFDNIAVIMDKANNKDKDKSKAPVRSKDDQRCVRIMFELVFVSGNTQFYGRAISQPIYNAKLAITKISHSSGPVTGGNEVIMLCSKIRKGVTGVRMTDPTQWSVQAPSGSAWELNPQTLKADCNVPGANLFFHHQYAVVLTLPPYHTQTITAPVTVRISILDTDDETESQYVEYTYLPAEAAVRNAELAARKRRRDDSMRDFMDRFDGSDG
# GST-Dm-Relish = target: T4, GST-Dm-Relish (Drosophila melanogaster, UniProt Q94527 99-473)
# T4 sequence: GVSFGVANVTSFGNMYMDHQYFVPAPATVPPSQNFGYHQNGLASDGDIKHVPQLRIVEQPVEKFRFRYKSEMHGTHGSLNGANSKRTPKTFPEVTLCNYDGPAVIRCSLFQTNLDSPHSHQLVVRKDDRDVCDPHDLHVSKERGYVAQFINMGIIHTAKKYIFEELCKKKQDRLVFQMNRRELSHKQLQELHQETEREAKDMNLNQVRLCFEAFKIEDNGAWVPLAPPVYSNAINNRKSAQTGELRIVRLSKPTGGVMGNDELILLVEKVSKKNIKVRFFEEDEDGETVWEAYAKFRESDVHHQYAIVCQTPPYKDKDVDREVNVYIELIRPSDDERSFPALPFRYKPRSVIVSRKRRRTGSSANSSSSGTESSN
# GST-Aq-NF-kB = target: T5, GST-Aq-NF-kB (Amphimedon queenslandica, UniProt A9Y5G7 2-389)
# T5 sequence: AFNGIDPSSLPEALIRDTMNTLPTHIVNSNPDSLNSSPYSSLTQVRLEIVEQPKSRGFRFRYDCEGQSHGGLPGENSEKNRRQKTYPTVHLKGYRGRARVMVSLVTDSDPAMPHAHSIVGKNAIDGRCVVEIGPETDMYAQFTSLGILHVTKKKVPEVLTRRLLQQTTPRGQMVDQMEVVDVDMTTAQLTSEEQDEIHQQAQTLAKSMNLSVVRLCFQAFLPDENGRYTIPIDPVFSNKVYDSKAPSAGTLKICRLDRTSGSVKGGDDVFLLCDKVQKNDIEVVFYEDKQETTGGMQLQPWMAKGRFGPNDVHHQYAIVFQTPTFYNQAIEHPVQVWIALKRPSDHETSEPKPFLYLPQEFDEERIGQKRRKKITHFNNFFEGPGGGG
Sequence,binding signal (GST-Ap-NF-kB RHD),binding signal [1],binding signal (GST-Co-NF-kB),binding signal (GST-Dm-Relish),binding signal (GST-Aq-NF-kB)
CCGATTAACATCAATGCACCCCCTGATGTTAATCGGGTCTTGATTCGCTTGACGCTGCTG,4.19 z-score,2.93 z-score,3.47 z-score,3.29 z-score,3.4 z-score
CCGATTAACATCAGGGGATCCACTGATGTTAATCGGGTCTTGATTCGCTTGACGCTGCTG,7.41 z-score,5.27 z-score,2.76 z-score,9.75 z-score,6.81 z-score
CCGATTAACATCAGAAATCTCCCTGATGTTAATCGGGTCTTGATTCGCTTGACGCTGCTG,3.4 z-score,5.21 z-score,2.43 z-score,1.79 z-score,5.79 z-score
CCGATTAACATCAGGGGGCAAGATGATGTTAATCGGGTCTTGATTCGCTTGACGCTGCTG,2.07 z-score,2.14 z-score,2.69 z-score,1.01 z-score,2.76 z-score
CCGATTAACATCAGGGAGATTTATGATGTTAATCGGGTCTTGATTCGCTTGACGCTGCTG,3.69 z-score,5.42 z-score,2.8 z-score,1.71 z-score,5.99 z-score
CCGATTAACATCAGGGAGCCCCCTGATGTTAATCGGGTCTTGATTCGCTTGACGCTGCTG,8.32 z-score,4.79 z-score,2.5 z-score,9.12 z-score,7.55 z-score
CCGATTAACATCAGGGAGATTTGTGATGTTAATCGGGTCTTGATTCGCTTGACGCTGCTG,3.21 z-score,4.56 z-score,2.54 z-score,1.8 z-score,4.63 z-score
CCGATTAACATCAGGATCTTCCCTGATGTTAATCGGGTCTTGATTCGCTTGACGCTGCTG,3.64 z-score,3.68 z-score,1.18 z-score,1.53 z-score,5.89 z-score
CCGATTAACATCAGGGGGACAAATGATGTTAATCGGGTCTTGATTCGCTTGACGCTGCTG,4.37 z-score,4.84 z-score,7.51 z-score,2.64 z-score,4.19 z-score
CCGATTAACATCAACCCCGTTTCTGATGTTAATCGGGTCTTGATTCGCTTGACGCTGCTG,1.51 z-score,1.29 z-score,1.63 z-score,1.65 z-score,2.24 z-score
CCGATTAACATCAATTTTCCCAATGATGTTAATCGGGTCTTGATTCGCTTGACGCTGCTG,1.98 z-score,3.86 z-score,3.99 z-score,1.29 z-score,2.61 z-score
CCGATTAACATCACCCCCCCCCGTGATGTTAATCGGGTCTTGATTCGCTTGACGCTGCTG,7.33 z-score,5.51 z-score,7.6 z-score,6.11 z-score,5.46 z-score
CCGATTAACATCAAGGTACCCCCTGATGTTAATCGGGTCTTGATTCGCTTGACGCTGCTG,5.83 z-score,2.82 z-score,4.58 z-score,2.84 z-score,3.11 z-score
CCGATTAACATCAGATTCTCCCCTGATGTTAATCGGGTCTTGATTCGCTTGACGCTGCTG,5.2 z-score,5.25 z-score,6.76 z-score,1.92 z-score,4.43 z-score
CCGATTAACATCACCAATTTCCCTGATGTTAATCGGGTCTTGATTCGCTTGACGCTGCTG,3.3 z-score,4.17 z-score,3.83 z-score,1.84 z-score,3.17 z-score
CCGATTAACATCAAGGGGTCCCCTGATGTTAATCGGGTCTTGATTCGCTTGACGCTGCTG,5.55 z-score,3.3 z-score,1.66 z-score,6.15 z-score,4.02 z-score
CCGATTAACATCAGGGAATGACCTGATGTTAATCGGGTCTTGATTCGCTTGACGCTGCTG,2.15 z-score,3.16 z-score,1.03 z-score,3.4 z-score,5.79 z-score
CCGATTAACATCACCAAAATCCCTGATGTTAATCGGGTCTTGATTCGCTTGACGCTGCTG,3.22 z-score,2.45 z-score,1.36 z-score,5.42 z-score,2.86 z-score
CCGATTAACATCAAATCATCCCCTGATGTTAATCGGGTCTTGATTCGCTTGACGCTGCTG,4.78 z-score,5.38 z-score,5.87 z-score,4.06 z-score,5.27 z-score
CCGATTAACATCAAGGGGGTAAATGATGTTAATCGGGTCTTGATTCGCTTGACGCTGCTG,5.28 z-score,3.77 z-score,6.69 z-score,2.72 z-score,4.26 z-score
CCGATTAACATCAGGAATACCCATGATGTTAATCGGGTCTTGATTCGCTTGACGCTGCTG,4.37 z-score,4.62 z-score,1.39 z-score,4.16 z-score,4.54 z-score
CCGATTAACATCAAGTAAATCCCTGATGTTAATCGGGTCTTGATTCGCTTGACGCTGCTG,2.24 z-score,2.71 z-score,1.22 z-score,7.89 z-score,3.24 z-score
CCGATTAACATCATGGGAAAAAATGATGTTAATCGGGTCTTGATTCGCTTGACGCTGCTG,1.94 z-score,3.64 z-score,4.93 z-score,1.7 z-score,2.57 z-score
CCGATTAACATCAGGGATAACCCTGATGTTAATCGGGTCTTGATTCGCTTGACGCTGCTG,3.63 z-score,3.77 z-score,1.82 z-score,4.42 z-score,6.12 z-score
CCGATTAACATCAAAGAAGCCCCTGATGTTAATCGGGTCTTGATTCGCTTGACGCTGCTG,4.38 z-score,5.52 z-score,1.52 z-score,4.39 z-score,5.13 z-score
CCGATTAACATCACGGATTTCCCTGATGTTAATCGGGTCTTGATTCGCTTGACGCTGCTG,3.73 z-score,5.2 z-score,3.28 z-score,5.3 z-score,5.69 z-score
CCGATTAACATCACGGAGTTCCCTGATGTTAATCGGGTCTTGATTCGCTTGACGCTGCTG,2.6 z-score,1.63 z-score,1.53 z-score,5 z-score,4.63 z-score
